Assay outcomes deposited in PubChem BioAssay by National Center for Advancing Translational Sciences (NCATS).
An excerpt weighted towards active compounds, which were near 6% of everything screened.
D1 potentiator: human D1 dopamine receptor positive modulation. HEK293 TREx D1 cells, calcium flux, dopamine EC20 potentiation. potentiation, % at 10 µM. 360,000 tested, 0.036% active. P21728; in the data active = potentiation above about 30%
Target sequence (P21728 whole entry, looked up): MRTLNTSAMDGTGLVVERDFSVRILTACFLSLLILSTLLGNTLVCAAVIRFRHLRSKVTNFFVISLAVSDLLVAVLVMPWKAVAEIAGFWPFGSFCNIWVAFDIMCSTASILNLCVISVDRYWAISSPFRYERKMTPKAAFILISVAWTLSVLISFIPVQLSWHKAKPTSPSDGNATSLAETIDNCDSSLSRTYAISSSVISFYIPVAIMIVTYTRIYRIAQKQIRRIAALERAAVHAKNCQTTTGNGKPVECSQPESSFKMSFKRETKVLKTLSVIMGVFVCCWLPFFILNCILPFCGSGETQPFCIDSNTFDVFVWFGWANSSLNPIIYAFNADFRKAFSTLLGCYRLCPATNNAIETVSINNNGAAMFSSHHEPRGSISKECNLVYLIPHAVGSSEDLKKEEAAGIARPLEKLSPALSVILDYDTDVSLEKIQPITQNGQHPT
D1 antag: blocks dopamine activation of the human D1 receptor | AID 504652 | activity change, negative = inhibition, % at 10 µM | HEK293 TREx D1 cells, calcium flux, dopamine EC80; hits give low values | 360,000 tested, 3.2% active; in the data active = activity change below about -30%
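Cells carrying a force-coupled, tetracycline-inducible human D1 receptor report calcium flux. Each well gets a 10 s baseline, compound with 180 s monitoring, then an EC80 dopamine stimulus with a second 180 s kinetic read.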
D3 ag: activates the human D3 dopamine receptor | AID 652048 | 410,000 tested, 0.58% active | D3R DiscoveRx beta-arrestin cells, luminescence, 90 min | max activation, % | P35462; in the data active = max activation above about 30%
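Agonist mode: compounds and dopamine controls were applied to plated cells for 90 min at 37 degrees C after an overnight attachment at 1500 cells/well. Luminescent read-out followed 30 - 60 minutes at room temperature with DiscoveRx detection reagent.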
D1 agonist: activates the human D1 dopamine receptor; P21728; HEK293 T-REx D1 cells, calcium flux, agonist mode; activation, % at 2 µM; 360,000 tested, 1% active; in the data active = activation above about 30%
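Inducible HEK293 T-REx D1 cells, force-coupled to calcium signalling, were plated at 4000 cells/well with tetracycline and held overnight at 30 C. After no-wash calcium dye loading, compound-evoked calcium rise over 180 s flagged agonists.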
D3 antag: D3 dopamine receptor (human) antagonism; D3R cells, DiscoveRx beta-arrestin luminescence, antagonist mode; hits give low values; max response, negative = inhibition, %; P35462; AID 652054; 360,000 tested, 2.5% active; in the data active = max response below about -50%; inconclusive = no clear call, values can overlap the other calls
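Cells plated overnight at 1500 cells/well, then exposed to library compounds with dopamine controls for 90 minutes at 37 degrees C. DiscoveRx reagent added for 30–60 minutes at room temperature; luminescence read, quantitative HTS format.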
Large screens that a line does not name were inactive; ! = not active in a repeat.

CC1CCCN(S(=O)(=O)c2cccc(C(=O)NCc3ccco3)c2)C1 (centres undefined)	D3 antag inconclusive
CCOc1ccc(S(=O)(=O)Nc2cccc(C(=O)NCC(c3ccc(OC)cc3)N3CCOCC3)c2)cc1 (centres undefined)	none
Cc1ccc(C)c(OCCC(=O)OCC(=O)Nc2ccc(C)c(S(=O)(=O)N3CCCCC3)c2)c1	D1 antag -32
Cn1cnc2c1c(=O)n(Cc1cccc(Br)c1)c(=O)n2C	none
COc1ccc(NC(=O)CN(C)C(=O)c2cccc(-n3cccc3)c2)cc1	none
COc1ccc(-n2nc3c(c2NC(=O)C24CC5CC(CC(C5)C2)C4)CS(=O)C3)cc1 (centres undefined)	D3 antag -56 (no result: D1 potentiator)
CC(NC(=O)C1CCCN(S(=O)(=O)c2cccc3nonc23)C1)c1ccccc1 (centres undefined)	D3 antag -61
COc1ccc(S(=O)(=O)N2CCC(Oc3ccc(-n4cnnn4)cc3)CC2)cc1OC	none (no result: D3 antag)
Oc1ccc2ccccc2c1C=Nc1ccc(N2CCOCC2)cc1	D1 agonist 52
O=C1N(CN2CCN(c3cccc(Cl)c3)CC2)c2ccccc2C12OCCCO2	D3 antag -83
CCOC(=O)N1CCN(C(=O)c2noc3c2COc2ccccc2-3)CC1	D1 antag -30.8
Cc1ccc(-n2c(=S)[nH]c3nc4c(cc3c2=O)COC(C)(C)C4)cc1	D1 antag -48
COc1ccc(OC)c(C2C(C(=O)Nc3nc4ccccc4s3)=C(C)NC3=C2C(=O)CCC3)c1 (centres undefined)	D3 ag 30
Cc1ncc(CSSCc2cnc(C)c(O)c2CO)c(CO)c1O	none (no result: D1 potentiator, D1 antag, D1 agonist, D3 antag)
CCN(CC)c1ccc2c(c1)oc(=O)c1c(Cl)cc(=O)oc12	D1 antag -38, D1 agonist 142, D3 antag -91
Cc1cccc2c(=O)cc(CSc3ccccc3NC(=O)c3cccc(Cl)c3)[nH]c12	none (no result: D3 antag)
Cc1ccc(Cl)cc1NC(=O)Nc1cccs1	D1 antag -63
Cc1sc(NC(=O)c2ccc(Br)s2)c(C(N)=O)c1C	D1 potentiator 31, D3 antag inconclusive
CCN(CCO)c1ccc(N=Nc2cc(C)[nH]n2)cc1	D3 antag -52
CC(=O)c1ccc(NC(=O)C(C)NCc2ccccc2Cl)cc1 (centres undefined)	D1 antag -35.8
O=C(c1ccccc1F)N1CCN(Cc2ccc3c(c2)OCO3)CC1	D3 antag -67
CCC1CCc2c(sc(NC(=O)C3CC=CCC3C(=O)O)c2C#N)C1 (centres undefined)	D3 ag 32.6
Cn1c2ccccc2c2cnn(CC(=O)NCCCN3CCN(c4ccccc4F)CC3)c(=O)c21	D1 antag -63, D3 antag -90
Cc1ccc(NC(=O)CN2C(=O)NC3(CCc4ccccc43)C2=O)cc1S(=O)(=O)N1CCCCC1 (centres undefined)	none
O=[N+]([O-])c1ccccc1/C=N\N1CCN(Cc2ccccc2Cl)CC1	none
O=C(NC1CCN(Cc2ccccc2)CC1)c1cccc(S(=O)(=O)Nc2ccc(F)cc2)c1	D3 antag inconclusive
Cc1ccc(C2(c3ccccc3)NC(=O)N(CC(=O)NCc3ccco3)C2=O)cc1C (centres undefined)	none
O=C(N/N=C/c1c[nH]c2ccc(Br)cc12)c1ccccn1	D1 antag -47
Cc1cc(C)c2c(=O)[nH]c(SCC(=O)c3ccc(C)c(C)c3)nc2n1	none
COc1ccc(CCNC(=O)C(=O)NCC2OCCN2S(=O)(=O)c2ccc3c(c2)OCCO3)cc1 (centres undefined)	none
COc1cc(OC)c2c(C)cc(=O)oc2c1C(CCN1CCN(c2ccccc2)CC1)c1ccc2c(c1)OCO2 (centres undefined)	D1 antag -79
COc1cc2c(cc1OC)C1O[C@](c3ccsc3)(C2)Oc2cc(C)n(Cc3ccccc3)c(=O)c21	none (no result: D3 ag, D3 antag)
Brc1ccc([C@H]2C=C[C@H]3CCCN4CC[C@H]2[C@@H]3[C@]42CO2)cc1	none (no result: D1 potentiator, D1 antag, D1 agonist)
O=C(NCc1cccnc1)C1CCN(Cc2cc3ccccc3n2Cc2cccc(Cl)c2)CC1	none (no result: D3 antag)
Cc1ccc2nc(SCC(=O)c3c(C)[nH]c4ccccc34)[nH]c2c1	none
COc1ccccc1CN1C(=O)CN(C2CCCCCC2)C(=O)C1c1ccc(C)cc1 (centres undefined)	none (no result: D3 antag)
CCN1CCN(CC(=O)N/N=C/c2cc(Br)cs2)CC1	D3 antag -53
O=C(c1ccc(Br)o1)N(Cc1ccccc1)c1ccccn1	D3 ag 32
COCCN(C(=O)COC(=O)/C=C/c1cccc(C(F)(F)F)c1)c1c(N)n(CC(C)C)c(=O)[nH]c1=O	none (no result: D1 potentiator, D1 antag, D1 agonist)
CCc1ccc(Nc2nc3ccccc3c3nnc(C)n23)cc1	none (no result: D3 antag)
CCOC(=O)/C=C/[C@H]1CCc2cccc(C)c2O1	D3 antag -63 (no result: D1 antag)
CS(=O)(=O)N(CC(=O)N1CCCC1)c1cc(Cl)c(Cl)cc1Cl	D1 agonist 39.4
O=C(NCc1ccc2c(c1)OCO2)c1ccc(N2CCCCCC2)c([N+](=O)[O-])c1	D3 antag -60.2
CCN(CC)C(=O)[C@H]1C[C@H](CC(=O)NCCN2CCOCC2)C(=O)N2CCc3c([nH]c4ccc(Cl)cc34)[C@]12C	none (no result: D1 potentiator, D1 antag, D1 agonist)
CSc1ccc(CN2CCCC(CO)(Cc3ccccc3)C2)cc1 (centres undefined)	D3 antag -66.7
Cn1c(=O)[nH]c(=O)c2c1nc(N1CCCCC1)n2CC(O)COc1ccc([N+](=O)[O-])cc1 (centres undefined)	none
O=C(COC(=O)CNC(=O)c1ccccc1)NCc1ccc2c(c1)OCO2	none (no result: D1 potentiator, D1 antag, D1 agonist)
COc1cc(C2C3CN(C)CC=C3C(C#N)=C(N)C2(C#N)C#N)ccc1OC(C)C (centres undefined)	D1 antag -50, D3 antag inconclusive
CC1(C)Oc2ccc3ccc(=O)oc3c2[C@@H](O)[C@H]1O	none
COc1ccc(Cn2c(-c3ccc(C)cc3)nc3c(c(=O)c4ccccc4n3C)c2=O)cc1	D1 agonist 39
CCOC(=O)NC(NCCc1ccccc1)(C(F)(F)F)C(F)(F)F	D3 ag 31 (no result: D1 antag)
O=C(NCc1ccccc1)C(c1cccc2ccccc12)n1c(=O)c(-c2ccccc2)nc2ccccc21 (centres undefined)	none (no result: D1 potentiator, D1 antag, D1 agonist)
O=C(OCCN1CCN(C2=NS(=O)(=O)c3ccccc32)CC1)c1ccccc1F	D1 antag -32
CCOC(=O)C1=C(c2ccccc2)N=c2sc(=Cc3cc(OC)c(OC)c(OC)c3)c(=O)n2C1c1cccs1 (centres undefined)	none (no result: D1 potentiator, D1 antag, D1 agonist)
Cc1cc(C(=O)NC2CCCCC2C)c2ccccc2n1 (centres undefined)	none
COc1cccc(NC(=O)/C(C#N)=C/c2ccc(-c3ccc(C)cc3)o2)c1	D1 agonist 110.1 (no result: D3 antag)
CCc1ccccc1NC(=O)CN1C(=O)c2ccccc2Sc2ncccc21	none (no result: D3 antag)
CC(C)CCN(C(=O)c1cn2ccccc2n1)c1c(N)n(Cc2ccccc2)c(=O)[nH]c1=O	none
Cc1nnsc1C(=O)N/N=C/c1ccc2ccccc2c1O	D1 agonist 138.4
CC(=O)Nc1cccc(-c2ccnc3c2CC(C)(C(=O)Nc2cccc(C(C)=O)c2)O3)c1 (centres undefined)	none (no result: D1 potentiator, D1 antag, D1 agonist)
